Reference: PubChem BioAssay AID1159580 (chemical genetic matrix, 2015)
“And” between values parts separate entries of the source, which are not always exact repeats. Identical values can stand only once. About 2,000 (36%) of roughly 5,500 compounds were called active. Roughly 18% stayed inconclusive and do not appear here. No stated cut-off is given here; in the data, active means normalized growth mostly below about 0.91 (no sharp cut-off); inconclusive means no clear call, values can overlap the other calls; inactive means mostly above about 0.92. This is one part of the list.

Assay: chemical genetic growth profiling, strain panel (AID 1159580);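 further: tested at 20 µM; growth read once vehicle control cultures reached saturation at 30 °C; 1 = growth at the plate median or of vehicle wells; lower values mean less growth of the strain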
Conditions: growth OD

Measured: normalized growth

CC(=O)N1CCCC1C(=O)O (configuration not stated)
inactive: S. cerevisiae deletion strains, locus YAL013W, strain DEP1, active compounds read low 1.01 | S. cerevisiae deletion strains, locus YBR021W, strain FUR4, active compounds read low 0.977 | S. cerevisiae deletion strains, locus YBR229C, strain ROT2, active compounds read low 1.01 | S. cerevisiae deletion strains, locus YCL029C, strain bik1, active compounds read low 1.03 | S. cerevisiae deletion strains, locus YDL035C, strain GPR1, active compounds read low 1.02 | S. cerevisiae deletion strains, locus YDL074C, strain BRE1, active compounds read low 1.02 | S. cerevisiae deletion strains, locus YDL101C, strain DUN1, active compounds read low 1.01 | S. cerevisiae deletion strains, locus YDL134C, strain PPH21, active compounds read low 1.01 | S. cerevisiae deletion strains, locus YDL185W, strain tfp1, active compounds read low 1.02 | S. cerevisiae deletion strains, locus YDL192W, strain arf1, active compounds read low 1.03 | S. cerevisiae deletion strains, locus YDR101C, strain arx1, active compounds read low 1.02 | S. cerevisiae deletion strains, locus YDR150W, strain NUM1, active compounds read low 1.01 | S. cerevisiae deletion strains, locus YDR162C, strain NBP2, active compounds read low 1.01 | S. cerevisiae deletion strains, locus YDR318W, strain mcm21, active compounds read low 1.02 | S. cerevisiae deletion strains, locus YDR388W, active compounds read low 1.02 | S. cerevisiae deletion strains, locus YDR502C, strain sam2, active compounds read low 1.02 | S. cerevisiae deletion strains, locus YEL061C, strain CIN8, active compounds read low 1.01 | S. cerevisiae deletion strains, locus YER110C, active compounds read low 1.03 | S. cerevisiae deletion strains, locus YER155C, strain BEM2, active compounds read low 1 | S. cerevisiae deletion strains, locus YER167W, strain BCK2, active compounds read low 1.01 | S. cerevisiae deletion strains, locus YGL078C, strain dbp3, active compounds read low 1.02 | S. cerevisiae deletion strains, locus YGL086W, strain mad1, active compounds read low 1.01 | S. cerevisiae deletion strains, locus YGL248W, strain PDE1, active compounds read low 1.01 | S. cerevisiae deletion strains, locus YGR078C, strain PAC10, active compounds read low 1 | S. cerevisiae deletion strains, locus YGR135W, strain pre9, active compounds read low 1.02 | S. cerevisiae deletion strains, locus YGR229C, strain SMI1, active compounds read low 0.99 | S. cerevisiae deletion strains, locus YGR252W, strain gcn5, active compounds read low 1.03 | S. cerevisiae deletion strains, locus YHR030C, strain SLT2, active compounds read low 1.01 and 0.953 | S. cerevisiae deletion strains, locus YHR079C, strain IRE1 (second series), active compounds read low 1.02 | S. cerevisiae deletion strains, locus YHR079C, strain IRE1, active compounds read low 0.975 | S. cerevisiae deletion strains, locus YHR094C, strain hxt1, active compounds read low 1.02 | S. cerevisiae deletion strains, locus YHR129C, strain ARP1, active compounds read low 1.01 | S. cerevisiae deletion strains, locus YHR200W, strain rpn10, active compounds read low 1.03 | S. cerevisiae deletion strains, locus YIL066C, strain RNR3, active compounds read low 1.02 | S. cerevisiae deletion strains, locus YIL073C, strain SPO22, active compounds read low 1.08 | S. cerevisiae deletion strains, locus YIL125W, strain kgd1, active compounds read low 1.02 | S. cerevisiae deletion strains, locus YIR030C, strain dcg1, active compounds read low 1.02 | S. cerevisiae deletion strains, locus YJL095W, strain BCK1, active compounds read low 1.01 and 0.981 | S. cerevisiae deletion strains, locus YJL134W, strain LCB3, active compounds read low 1.01 | S. cerevisiae deletion strains, locus YJL168C, strain set2, active compounds read low 1.02 | S. cerevisiae deletion strains, locus YJL187C, strain SWE1 (second series), active compounds read low 1.02 | S. cerevisiae deletion strains, locus YJR043C, strain POL32, active compounds read low 0.995 | S. cerevisiae deletion strains, locus YJR066W, strain TOR1, active compounds read low 0.872 | S. cerevisiae deletion strains, locus YJR075W, strain HOC1, active compounds read low 1 | S. cerevisiae deletion strains, locus YKL009W, strain mrt4, active compounds read low 1.02 | S. cerevisiae deletion strains, locus YKL068W, active compounds read low 1.03 | S. cerevisiae deletion strains, locus YKL085W, strain MDH1 (second series), active compounds read low 1.01 | S. cerevisiae deletion strains, locus YKL085W, strain MDH1, active compounds read low 1.01 | S. cerevisiae deletion strains, locus YKL190W, strain CNB1, active compounds read low 1.01 | S. cerevisiae deletion strains, locus YKR001C, strain vps1, active compounds read low 1.02 | S. cerevisiae deletion strains, locus YLR039C, strain RIC1, active compounds read low 1.03 | S. cerevisiae deletion strains, locus YLR058C, strain SHM2, active compounds read low 1.01 | S. cerevisiae deletion strains, locus YLR102C, strain apc9, active compounds read low 1.02 | S. cerevisiae deletion strains, locus YLR113W, strain HOG1, active compounds read low 1.01 | S. cerevisiae deletion strains, locus YLR262C, strain YPT6, active compounds read low 1.05 | S. cerevisiae deletion strains, locus YLR268W, strain sec22, active compounds read low 1.03 | S. cerevisiae deletion strains, locus YLR330W, strain CHS5, active compounds read low 1.01 | S. cerevisiae deletion strains, locus YLR342W, strain FKS1 (second series), active compounds read low 0.987 | S. cerevisiae deletion strains, locus YLR371W, strain rom2, active compounds read low 1.01 | S. cerevisiae deletion strains, locus YLR418C, strain cdc73, active compounds read low 1.04 | S. cerevisiae deletion strains, locus YML016C, strain PPZ1, active compounds read low 1.01 | S. cerevisiae deletion strains, locus YML032C, strain rad52, active compounds read low 1.02 | S. cerevisiae deletion strains, locus YML124C, strain tub3, active compounds read low 1.03 | S. cerevisiae deletion strains, locus YMR078C, strain ctf18, active compounds read low 1.04 | S. cerevisiae deletion strains, locus YMR223W, strain ubp8, active compounds read low 1.01 | S. cerevisiae deletion strains, locus YMR263W, strain SAP30, active compounds read low 1 | S. cerevisiae deletion strains, locus YMR307W, strain GAS1, active compounds read low 0.996 | S. cerevisiae deletion strains, locus YNL067W, strain RPL9B, active compounds read low 1 | S. cerevisiae deletion strains, locus YNL128W, strain TEP1, active compounds read low 1.01 | S. cerevisiae deletion strains, locus YNL153C, strain GIM3, active compounds read low 1 | S. cerevisiae deletion strains, locus YNL183C, strain NPR1, active compounds read low 0.883 | S. cerevisiae deletion strains, locus YNL233W, strain BNI4, active compounds read low 1.01 | S. cerevisiae deletion strains, locus YNL250W, strain rad50, active compounds read low 1.02 | S. cerevisiae deletion strains, locus YNL271C, strain bni1, active compounds read low 1.03 | S. cerevisiae deletion strains, locus YNL298W, strain CLA4, active compounds read low 1.04 | S. cerevisiae deletion strains, locus YNL307C, strain MCK1, active compounds read low 1.03 | S. cerevisiae deletion strains, locus YNL322C, strain KRE1, active compounds read low 1.01 | S. cerevisiae deletion strains, locus YNR052C, strain pop2, active compounds read low 1.03 | S. cerevisiae deletion strains, locus YOL006C, strain TOP1, active compounds read low 1.03 | S. cerevisiae deletion strains, locus YOL012C, strain htz1 1.51 | S. cerevisiae deletion strains, locus YOL147C, strain pex11, active compounds read low 1.02 | S. cerevisiae deletion strains, locus YOR061W, strain CKA2, active compounds read low 1.01 | S. cerevisiae deletion strains, locus YOR069W, strain VPS5, active compounds read low 1 | S. cerevisiae deletion strains, locus YOR136W, strain idh2, active compounds read low 1.02 | S. cerevisiae deletion strains, locus YOR144C, strain elg1, active compounds read low 1.02 | S. cerevisiae deletion strains, locus YOR184W, strain ser1, active compounds read low 1.03 | S. cerevisiae deletion strains, locus YOR231W, strain MKK1, active compounds read low 0.979 | S. cerevisiae deletion strains, locus YOR316C, strain cot1, active compounds read low 1.02 | S. cerevisiae deletion strains, locus YPL055C, strain LGE1, active compounds read low 1 | S. cerevisiae deletion strains, locus YPL241C, strain CIN2, active compounds read low 1.01 | S. cerevisiae deletion strains, locus YPL256C, strain CLN2, active compounds read low 0.941 | S. cerevisiae deletion strains, locus YPR119W, strain clb2, active compounds read low 1.02 | S. cerevisiae deletion strains, locus YPR141C, strain kar3, active compounds read low 1.03 | S. cerevisiae deletion strains, locus YPR163C, strain tif3, active compounds read low 1.02 | S. cerevisiae deletion strains, locus YPR167C, strain met16, active compounds read low 1.01 | S. cerevisiae deletion strains, strain wtn01, active compounds read low 1.02 | S. cerevisiae strains, strain wild type, active compounds read low 1
